# RORgamma inh = blocks mouse ROR gamma transcriptional activity. AID 2551. actives 5.4% (n = 310,000). Potency, µM (highest dose often 53.6 µM), inactives show at the top dose activity change, negative = inhibition, most hits filed as inhibitors. Drosophila S2 Gal4-RORgamma UAS-luciferase reporter, 20 h. P51450; further: nearly all actives have a fitted effect of over 60% in size
#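 Luciferase reporter read in Schneider cells carrying Gal4-RORγ (mouse) and UAS-Photinus luciferase; cells given compound 1 h before 700 uM copper sulfate induction, then incubated 20 h at ambient temperature.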
# Gal4-VP16 FLuc = counter-screen for ROR gamma inhibitors: Gal4-VP16 reporter. Drosophila S2 Gal4-VP16 UAS-luciferase, luminescence, 20 h. AID 2546. actives 3.5% (n = 310,000). Potency, µM (series often up to 53.6 µM), inactives show at the top dose activity, negative = inhibition, actives largely listed as inhibitors;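 further: Gal4-VP16 expression switched on by copper sulfate through the metallothionein promoter; nearly all actives have a fitted effect of over 50% in size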
# DT40 TDP1 CPT = growth inhibition of DT40 Tdp1-/-;hTDP1 cells with camptothecin (screen for TDP1 inhibitors); chicken DT40 Tdp1-/-;hTDP1 cells + 20 nM CPT, ATP luminescence, 48 h; Potency, µM (titrated, usually from 46.2 µM), without a hit: top-dose activity change, negative = growth inhibition, most hits filed as inhibitors; actives 12% (n = 420,000); AID 686979; further: nearly all actives have a fitted effect of over 55% in size
#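 Chicken DT40 Tdp1-/- cells complemented with human TDP1, 400 cells/well, exposed to compounds plus 20 nM camptothecin for at least 48 h at 37 C; viability read as ATP content by CellTiter-Glo luminescence.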
# TDP1 inh = blocks human tyrosyl-DNA phosphodiesterase 1 | Q9NUW8 | recombinant TDP1, AlphaScreen DNA substrate cleavage | Potency, µM (highest dose often 130 µM), for inactives: at the highest dose activity change, negative = inhibition, hits mostly inhibitors | actives 0.28% (n = 350,000) | AID 485290; further: nearly all actives have a fitted effect of over 40% in size
# Target sequence (Q9NUW8 whole entry, looked up): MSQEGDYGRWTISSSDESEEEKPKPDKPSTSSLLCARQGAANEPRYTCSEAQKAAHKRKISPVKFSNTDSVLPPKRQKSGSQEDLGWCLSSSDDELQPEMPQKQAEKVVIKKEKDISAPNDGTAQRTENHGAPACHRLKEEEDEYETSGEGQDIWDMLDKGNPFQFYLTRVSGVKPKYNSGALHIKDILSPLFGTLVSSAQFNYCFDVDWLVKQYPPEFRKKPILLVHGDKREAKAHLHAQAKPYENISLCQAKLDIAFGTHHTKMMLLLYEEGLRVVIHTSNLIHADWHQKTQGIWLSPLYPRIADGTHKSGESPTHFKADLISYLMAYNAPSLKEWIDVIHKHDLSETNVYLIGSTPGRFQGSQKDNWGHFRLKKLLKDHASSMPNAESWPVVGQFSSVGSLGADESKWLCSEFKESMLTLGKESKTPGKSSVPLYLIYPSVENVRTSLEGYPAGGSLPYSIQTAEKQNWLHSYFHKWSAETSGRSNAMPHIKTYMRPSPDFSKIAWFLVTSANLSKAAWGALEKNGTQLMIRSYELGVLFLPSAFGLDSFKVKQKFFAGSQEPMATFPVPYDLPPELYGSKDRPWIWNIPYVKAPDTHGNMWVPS
#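 E. coli-derived human Tdp1, 1 nM final. Cpd preinc 15 min RT; substrate 15 nM final, 5 min RT; AS bead mix 10 ug/ml final, 10 min RT. Signal loss = tyrosine-FITC cleavage. No-enzyme wells = max signal.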
# DT40 TDP1 no CPT = qHTS for Inhibitors of human tyrosyl-DNA phosphodiesterase 1 (TDP1): qHTS in cells in absence of CPT; DT40 Tdp1-/- hTDP1 cells, no CPT, ATP luminescence, 48 h; Potency, µM (series often up to 46.2 µM), for inactives: at the highest dose activity change, negative = growth inhibition, hits mostly inhibitors; actives 15% (n = 420,000); AID 686978, 2013; further: nearly all actives have a fitted effect of over 55% in size
#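 Chicken DT40 Tdp1-/- cells complemented with human TDP1, screened without camptothecin (DMSO vehicle only), 400 cells/well. Compounds pin-transferred, cells incubated at 37 °C for at least 48 hr. Growth read as ATP-dependent luminescence (CellTiter-Glo, 30 min at RT).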
# Active calls of the source: *; ? = inconclusive; . = no result shown; [ ] = dose if it differs, or a comment. Rows were chosen to be rich in hits. Some 19% of all compounds tested hit in one or more screens of this group. The call rests on the fitted dose curve; in most records, active means well fitted curve in the direction sought with a large enough effect; inconclusive means small, poorly fitted or top-dose-only effect, or another doubt; inactive means no such curve, though single readings can be large; an effect the other way counts as inactive or inconclusive. On the % scale 0 is the no-effect control and ±100 the full control effect; potency means the concentration at half of the fitted maximal effect.
SMILES,RORgamma inh,Gal4-VP16 FLuc,DT40 TDP1 CPT,TDP1 inh,DT40 TDP1 no CPT
Cc1cc(Br)c(NC(=O)COC(=O)CSc2nnc(-c3ccc(Cl)cc3)o2)c(Br)c1,17.1%,-3.5%,-2.1%,1.1%,-4.5%
CCC(C)NC(=O)c1ccc2c(c1)N=C(C)c1cc(C)ccc1S2 (centres undefined),.,.,3.26µM*,-5.0%,5.17µM*
O=C(NCc1ccc(Cl)c(Cl)c1)c1ccc2c(c1)OCO2,0.0%,21.3%,-17.2%,-0.9%,0.8%
COc1cccc(C(=O)NCC(=O)OC(C)C(=O)NC23CC4CC(CC(C4)C2)C3)c1 (centres undefined),.,.,-24.4%,1.1%,?
O=C(Nc1cc(Cl)cc2c1[nH]c1cnccc12)c1cccnc1,-9.8%,-13.8%,.,-0.3%,.
COc1ccc(C2=NCCn3nc4ccccc4c32)cc1,.,.,-16.0%,1.0%,-15.4%
COc1ccccc1NC1=C(C)C(=O)CC1,12.6µM*,-4.1%,-8.7%,-1.1%,?
Cc1ccc(NC(=O)C(Nc2cccc(C)c2)c2ccccc2)cc1 (centres undefined),-2.7%[10 µM],-6.7%,?,4.6%,18.4µM*
O=C(Nc1ccc(Cl)cc1)N1CCC(CN2CCCC2)CC1,.,.,-6.6%,5.0%,-16.8%
CCCN1CCN(CCCNC(=O)C2CCCN(c3nc4ccc(OCC)cc4s3)C2)CC1 (centres undefined),-1.1%,0.1%,-8.1%,9.1%,-1.1%
COc1ccc(NC(=O)CCCc2ccccc2)c(OC)c1,6.1%[1.91 µM],25.7%,0.8%,.,?
CC1CCN(c2nc(-c3ccncc3)nc3ccccc23)CC1,11.2µM*,?,?,0.0%,?
Cc1nc(NC(=O)/C=C/c2ccccc2)sc1C(=O)Nc1ccc(Cl)cc1,-37.7%,?,?,0.0%,?
CC(OC(=O)Cc1n[nH]c(=O)c2ccccc12)C(=O)N(C)c1ccccc1 (centres undefined),.,.,8.2µM*,.,16.4µM*
Oc1ccc(/C=N/NC(=S)NCCN2CCOCC2)c(O)c1,12.6µM*,-9.7%,?,4.9%,?
O=C(Nc1ccccc1)Nc1ncc([N+](=O)[O-])s1,?,?,6.51µM*,8.3%,4.61µM*
Cc1ccccc1N1C(S)=C(C#N)C(=O)NC12CCCCC2,28.7%,-6.0%,-5.5%,0.0%,-19.1%
CCCc1nc2ccc(Cl)cn2c1Cc1ccc(C)cc1,.,.,23.1µM*,.,23.1µM*
Cc1ccccc1NC(=O)C(C)Sc1nnc(CN2CCCC2)n1Cc1ccccc1 (centres undefined),.,.,?,.,16.4µM*
CC(C)Oc1ccc(F)cc1-c1cc(C(=O)NCc2ccc(C(F)(F)F)cc2)[nH]n1,.,.,16.4µM*,.,?
CC1CCCC(C)N1C(=O)COC(=O)c1ccc(Br)c(S(=O)(=O)N2CCOCC2)c1 (centres undefined),.,.,-13.8%,0.6%,?
COc1ccccc1-c1nn2c(-c3ccccc3Cl)nnc2s1,-15.9%,2.5%,.,-5.1%,.
COc1ccc(NC(=O)C2(C)CCN2C(=O)c2ccc(C(C)(C)C)cc2)cc1OC (centres undefined),.,.,13µM*,.,10.3µM*
c1ccc(CN2CCc3[nH]c4ccccc4c3C2)cc1,.,.,-21.3%,.,?
Cc1cc2cc(C(c3nnnn3C(C)(C)C)N(Cc3ccco3)CC3CCCO3)c(=O)[nH]c2cc1C (centres undefined),19.3%,1.8%,?,5.8%,?
SMILES,RORgamma inh,Gal4-VP16 FLuc,DT40 TDP1 CPT,TDP1 inh,DT40 TDP1 no CPT
Cc1cccc(N=Nc2ccc(O)c3ncccc23)c1,0.112µM*,0.0355µM*,7.31µM*,5.3%,6.51µM*
COc1cc2nc(Cl)nc(NC3CCN(C)CC3)c2cc1OC,.,.,11.2µM*,.,?
Oc1ccc(Nc2nc(N3CCCC3)c3ccccc3n2)cc1,-2.0%,?,25.9µM*,6.7%,20.6µM*
O=C(Nc1ccc(N2CCCCCC2)cc1)c1ccccc1Cl,18.2%,6.5%,13µM*,8.2%,16.4µM*
OCCCn1c(-c2ccc(F)cc2)csc1=Nc1ccc(F)cc1,.,.,9.2µM*,13.6%,14.6µM*
CC(NC(=O)c1ccccc1OC(F)F)c1ccc(-n2ccnc2)cc1 (centres undefined),-17.6%,10.1%,-11.5%,5.1%,-1.1%
O=C(O)C1CCC(C(=O)O)O1 (centres undefined),.,.,-7.8%,.,16.7%
Clc1ccccc1-c1nn2c(-c3cc(-c4ccccc4)n[nH]3)nnc2s1,.,.,12.6µM*,-1.4%,11.2µM*
CN(C(=O)COC(=O)c1c[nH]c(=O)[nH]c1=O)C1CCCCC1,-5.6%,1.6%,-18.8%,-1.9%,7.8%
COc1ccc(CC(=O)Nc2cccc(C(=O)NN3C(=O)c4ccccc4C3=O)c2C)cc1,-27.7%,1.2%,-15.4%,7.9%,-5.7%
Cn1c(SCC(=O)c2ccc(F)cc2)nnc1-c1ccccc1N,9.9%,3.3%,-17.2%,3.9%,-4.2%
CCCCCCN1C[C@H](n2cc(C3CC3)nn2)[C@@H](O)C[C@@H]1c1ccccc1,.,.,20.6µM*,.,9.2µM*
Cc1ccccc1C(=O)NC(=S)Nc1cccc(NC(=O)C(C)C)c1,25.6%,-10.3%,-3.7%,-3.7%,?
COc1ccc(/C(C)=N/OC/C(O)=C(\C#N)c2nc3ccccc3[nH]2)c(OC)c1,20µM*,?,-18.7%,8.1%,10.3%
CCCCN1C(N)=NC[C@@H]1c1ccccc1,.,.,16.4µM*,.,13µM*
COc1cc(-c2nc3cc(C)ccn3c2NC2CCCCC2)ccc1-c1ccc(C(C)=O)cc1,.,.,13µM*,-0.2%,7.31µM*
COc1ccc2c3n(nc2c1)CCN=C3c1cc(Cl)c(N)c(Cl)c1,.,.,?,5.9%,16.4µM*
CC(=O)N1CCC(C(=O)NC2CC(C)(C)Cc3c2cnn3-c2ccc(F)cc2)CC1 (centres undefined),-11.3%,-8.8%,8.7%,0.7%,-11.1%
COc1cc(OC)nc(Oc2ccccc2C(=O)Oc2ccc(Cl)cc2)n1,1.4%,0.4%,?,-4.3%,16.4µM*
Cc1c(Cl)cnc(NC(=O)COC(=O)C2CC3CCCC(C2)C3=O)c1Cl (centres undefined),.,.,-0.1%,-2.0%,-0.1%
COc1ccc(C(=O)c2cc3c(cc2[N+](=O)[O-])OCCO3)cc1,1.4%,-16.9%,-13.3%,8.1%,-12.2%
COc1ccccc1NC(=O)C1=C(C)Nc2nc3ccccc3n2C1c1cccc(OC)c1OC (centres undefined),.,.,16.4µM*,6.4%,?
Clc1nnc2c3ccccc3ccn12,.,.,10.4%,.,8.7%

# Bioassay records deposited in PubChem by National Center for Advancing Translational Sciences (NCATS).
